# Source: article PMC4336329 (PLoS ONE, 2015)
# Out of some 310,000 compounds screened, about 14,000 (4.5%) showed an effect of 50% or more. Effects have a minus sign here. The sample as a whole holds a higher share of strong results than the screen did.
# Target: human ether-à-go-go-related gene (hERG) potassium channel (human, UniProt Q12809)
# Test: primary screen, population patch clamp on CHO cells stably expressing hERG; higher = less effect of the substance
# 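Note: peak tail current of the secondary pulse compared with the same well before compound.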
# Chain of human ether-à-go-go-related gene (hERG) potassium channel (Q12809 whole entry, looked up): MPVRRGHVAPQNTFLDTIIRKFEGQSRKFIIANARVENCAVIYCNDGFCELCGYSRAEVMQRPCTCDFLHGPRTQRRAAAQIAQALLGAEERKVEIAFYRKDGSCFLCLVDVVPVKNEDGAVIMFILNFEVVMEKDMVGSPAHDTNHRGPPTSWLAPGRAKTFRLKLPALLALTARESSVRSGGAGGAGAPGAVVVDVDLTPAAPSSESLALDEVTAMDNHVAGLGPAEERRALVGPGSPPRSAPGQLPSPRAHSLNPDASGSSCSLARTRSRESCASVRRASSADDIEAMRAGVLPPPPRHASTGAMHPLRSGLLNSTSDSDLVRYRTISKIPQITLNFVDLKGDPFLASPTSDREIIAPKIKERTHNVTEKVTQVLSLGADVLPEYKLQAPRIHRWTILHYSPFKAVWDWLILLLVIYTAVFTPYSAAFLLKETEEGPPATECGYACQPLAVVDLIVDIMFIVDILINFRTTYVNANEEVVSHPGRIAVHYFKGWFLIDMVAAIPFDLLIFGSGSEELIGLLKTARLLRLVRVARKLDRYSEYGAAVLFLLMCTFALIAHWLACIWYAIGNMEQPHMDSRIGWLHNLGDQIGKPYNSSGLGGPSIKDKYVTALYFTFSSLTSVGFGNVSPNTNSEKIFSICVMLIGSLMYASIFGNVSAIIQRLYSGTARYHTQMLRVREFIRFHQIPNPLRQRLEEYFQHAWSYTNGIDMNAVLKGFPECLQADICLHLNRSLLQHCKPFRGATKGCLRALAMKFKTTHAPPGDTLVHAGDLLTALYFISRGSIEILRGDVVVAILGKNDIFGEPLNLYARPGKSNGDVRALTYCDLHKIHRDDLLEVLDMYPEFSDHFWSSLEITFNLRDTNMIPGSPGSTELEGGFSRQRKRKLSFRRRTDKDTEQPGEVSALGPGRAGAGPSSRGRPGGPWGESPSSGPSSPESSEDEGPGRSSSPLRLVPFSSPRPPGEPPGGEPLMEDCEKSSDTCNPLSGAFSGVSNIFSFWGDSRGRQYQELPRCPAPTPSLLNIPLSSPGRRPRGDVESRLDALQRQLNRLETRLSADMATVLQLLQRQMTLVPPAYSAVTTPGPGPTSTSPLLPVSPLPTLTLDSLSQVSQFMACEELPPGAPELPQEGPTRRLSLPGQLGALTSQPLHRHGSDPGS
row,SMILES,"hERG current change (%, negative = inhibition) at 10uM [%]"
1,Nc1ncnc2c1ncn2CCOc1ccccc1,5.18
2,COc1ccc(CN2C(=O)c3ccccc3C2=O)cc1C(=O)N(C)CC(=O)Nc1c(C)cccc1C,-16.7
3,O=C(COC(=O)/C=C/C(=O)OCC(=O)Nc1ccccc1F)Nc1ccccc1F,12.9
4,O=C(NO)c1ccccc1C(F)(F)F,15.4
5,C=CCNC(=O)C1CCN(S(=O)(=O)c2ccc(Br)cc2)CC1,-58.7
6,COc1ccc(NC(=O)CSc2nc3ccccc3nc2N2CCCC2)c(OC)c1,24.1
7,Cl.O=c1cc(-c2ccccc2)[nH]n1-c1nc2ccccc2[nH]1,7.02
8,Nc1nc(CN2CCN(Cc3ccccc3)CC2)nc(Nc2ccccc2)n1,-66.2
9,COCCn1nnnc1CN1CCN2CCCC2C1.Cl (stereo not shown),3.16
10,O=C1C(=O)N(CCCN2CCOCC2)C(c2ccc(F)cc2)/C1=C(/O)c1ccccc1 (stereo not shown),23
11,CCOC(=O)C1CCN(S(=O)(=O)c2ccc3oc(=O)ccc3c2)CC1,-77
12,O=C1c2cccc(OCC(=O)N3CCCc4ccccc43)c2CCN1Cc1ccc(Br)cc1,6.7
13,CCOc1ccccc1N(CC(=O)NC(C)(C)C)C(=O)CCC(=O)Nc1nccs1,-4.92
14,CCOC(=O)c1c(NC(=O)CSc2nnc3c(n2)[nH]c2ccccc23)sc2c1CCN(C)C2,-6.08
15,CC(=O)N1CCC(N(CCN2CCOCC2)C(=S)Nc2cccc(C)c2)CC1,0.988
16,CS(=O)(=O)N1CCc2ccc(NC(=O)C3CCCO3)cc2C1 (stereo not shown),18.8
17,CCOc1ccc(-n2c(SCc3cc(=O)oc4cc(C)c(C(C)C)cc34)nnc2-c2cccnc2)cc1,-37.2
18,Cc1cccc(C)c1NC(=O)Cn1c(=O)n(CCCC(=O)NC2CCN(Cc3ccccc3)CC2)c(=O)c2ccccc21,-58.6
19,CCOc1ccc(NC(=O)CSc2nc(=O)n(CCN3CCOCC3)c3c2CCCC3)cc1,-28.1
20,O=C(CCCCCNC(=O)N1CCn2c1nc1ccccc12)NCCc1ccccc1,9.42
21,O=C(Cc1ccc(S(=O)(=O)N2CCCC2)s1)N1CCN(c2ccc(F)cc2)CC1,-56.2
22,O=C(CSc1nc(-c2ccc(Cl)cc2)[nH]c(=O)n1)Nc1cccc(Cl)c1,22.3

row,SMILES,"hERG current change (%, negative = inhibition) at 10uM [%]"
1,O=C(O)c1cccc(N2C(=O)c3cccc(Oc4ccc(Cl)cc4)c3C2=O)c1,16.2
2,CC(C)NC(=O)N1CCN(c2ccncc2S(=O)(=O)N2CCCCC2)CC1,5.19
3,CCCCn1c(N)c(C(=O)OCCOC)c2nc3ccccc3nc21,-42.4
4,COc1ccc(C(=O)N2CCC(C(=O)Nc3ccc(C)cc3)CC2)cc1,-75.9
5,COc1ccc(N2CCN(C(=O)c3cc4c(=O)n(Cc5ccccc5)ccc4nc3C)CC2)cc1,-55.2
6,CN(C)CCNc1c2c(c(C#N)c3nc4ccccc4n13)CCCC2,-23.5
7,O=C(CSc1cccc[n+]1[O-])c1cc2ccccc2o1,-4.46
8,Cc1c(NC(=O)/C(C#N)=C/c2ccc(-c3ccc(Cl)cc3)o2)c(=O)n(-c2ccccc2)n1C,-41.5
9,CCN(CC)S(=O)(=O)c1cccc(-c2nnc(SCC(N)=O)n2CCc2ccccc2)c1,-37.3
10,FC(F)(F)c1ccccc1Nc1nccs1,-16.1
11,c1ccc2c(c1)CCN(c1nc(CN3CCOCC3)nc3sc4c(c13)CCCC4)C2,-60.2
12,CCCN(CC(=O)Nc1ccccc1OC)C(=O)c1cccc(S(=O)(=O)Nc2ccc(OC)cc2)c1,-11.4
13,Cc1cc(C(=O)NC2CCCc3c2cnn3-c2ccc(C(C)(C)C)cc2)n[nH]1 (stereo not shown),-5.84
14,COc1ccc(/C=C(/NC(=O)c2ccc(C)cc2)C(=O)NCc2ccncc2)cc1,-66.2
15,CC(C)C(=O)NNC(=O)CSc1ncnc2c1cnn2-c1ccccc1Cl,9.5
16,COc1cccc(-c2sc3ccc(OC)cc3c2C#CCCO)c1,-7.87
17,Cc1ccc(CNC(=O)CSc2nc3[nH]ncc3c(=O)[nH]2)cc1,4.89
18,O=C(CNC1C(=O)Nc2ccccc21)Sc1ccccc1 (stereo not shown),22.3
19,Cc1cccc(/C=C/C(=O)c2cc(Br)ccc(=O)c2O)c1,16.7
20,Cc1ccc(-n2ncc3c(=O)[nH]c(SCC(=O)N4CCN(c5ccccc5)CC4)nc32)cc1,3.28
21,CCC(C)NC(=O)Cn1cc(S(=O)(=O)N2CCN(c3ccccc3F)CC2)c2ccccc2c1=O (stereo not shown),-4.4
22,CCC(C)CCN1C(N(C)C)=NC[C@@H]1CC(C)C (stereo partly shown),-11

row,SMILES,"hERG current change (%, negative = inhibition) at 10uM [%]"
1,Cc1cccc(Nc2nc(N)c([N+](=O)[O-])c(N3CCOCC3)n2)c1,-37.1
2,Cc1cccc(N(CC(O)CON=C2c3ccccc3-c3ccccc32)S(C)(=O)=O)c1 (stereo not shown),15.1
3,O=C(NC1CC(=O)N(c2cccc(F)c2)C1)N1CCN(C(=O)c2ccco2)CC1 (stereo not shown),-26.1
4,Cc1ccccc1C(=O)NC(=S)Nc1ccc(S(=O)(=O)N2CCN(C)CC2)cc1,7.75
5,COc1ccc(/C=C(\C#N)C(=O)NC(C)c2ccccc2)cc1O (stereo not shown),-24.2
6,CCCCCCCCn1c(=O)c(C(=O)OCC)c(O)c2ccccc21,14.5
7,Cc1ccc2cc(CN(CCN3CCCC3)C(=O)Nc3ccccc3)c(=O)[nH]c2c1C,-57.8
8,O=C(OCc1ccccc1)/C(=C/c1cccc(Br)c1)NC(=O)c1ccco1,-52.5
9,Cn1c(-c2ccc(F)cc2)cnc1NCc1cccc([N+](=O)[O-])c1,-70.9
10,Cl.Clc1ccc(Cn2c(CN3CCCC3)nc3ccccc32)cc1,-74.4
11,C/C(Cn1nc([N+](=O)[O-])cc1C)=N\NC(=O)COc1ccccc1[N+](=O)[O-],-17.4
12,CN(Cc1nc2ccccc2c(=O)[nH]1)Cc1cc(=O)oc2ccc3ccccc3c12,-10.1
13,O=C(CNc1cccc(S(=O)(=O)N2CCCC2)c1)Nc1cccc(Br)c1,-18.5
14,O=C(c1cccs1)N1CCCC(c2nc(-c3ccc(F)cc3)no2)C1 (stereo not shown),-51.7
15,O=C(Nc1ccc(S(=O)(=O)N2CCCCC2)cc1)C1CCN(C(=O)c2ccc(F)cc2)CC1,-33.7
16,CN(C)CCNC(=O)c1ccc2c(c1)N(Cc1ccc(F)cc1)CCS2,-32.8
17,COc1cccc(CNC(=O)CCC2CCCN(C(=O)c3ccccc3N(C)C)C2)c1 (stereo not shown),0.174
18,COc1cccc(C(=O)N2CCN(CCCc3ccccc3)CC2)c1OC.O=C(O)C(=O)O,-46.7
19,Cn1c(SCC(=O)N2CCCc3ccccc32)nc2cccnc21,9.85
20,O=C(CCNC(=O)c1ccc(Br)cc1)Nc1cccc(S(=O)(=O)N2CCCCCC2)c1,-34.1
21,COc1ccc(N2CCN(C(=O)CSc3ccccc3N)CC2)cc1,3.07
22,CC(C)C(=O)Nc1nnc(Cc2c[nH]c3ccccc23)s1,28

row,SMILES,"hERG current change (%, negative = inhibition) at 10uM [%]"
1,O=C(O)C(=O)O.OC(CNCc1ccc(Cl)cc1)COc1ccccc1 (stereo not shown),-41.9
2,O=C(CSc1nc2ncccc2[nH]1)Nc1ccc2c(c1)OCO2,9.63
3,O=C(CNS(=O)(=O)c1ccc(Br)cc1)N1CCN(Cc2ccccc2)CC1,-17.2
4,COc1ccc(CC(=O)NCC2CCCN(Cc3ccc(OC)cc3F)C2)cc1 (stereo not shown),-36.9
5,S=C(NCc1ccccc1)N1CCCCC1,-1.03
6,COC(=O)c1c(C)[nH]c(C(=O)COc2ccc3ccc(=O)oc3c2)c1C,11.5
7,C=CCCCCc1nc2ccccc2c(=O)n1N,6.28
8,CC(=O)N(CCC1(C(C)C)CCOC(C)(C)C1)C(C)c1cccs1 (stereo not shown),-2.41
9,COc1ccc(C(=O)N=c2sc3c(C)ccc(OC)c3n2C)cc1OC,7.38
10,Clc1ccc(OCC#CCN2CCCCCC2)cc1.O=C(O)C(=O)O,-34.7
11,Clc1ccc(OCCCCCN2CCCC2)c(Br)c1,-62.3
12,COc1cccc(CCNCc2c(F)cccc2F)c1.O=C(O)C(=O)O,-15.1
13,Cc1nn(-c2ccccc2)c(C)c1/C=N\NS(=O)(=O)c1ccc(Cl)cc1,-17.7
14,COC(=O)C1=C(C(=O)OC)N2C=CC=CC2(C)C(C(=O)OC)=C1C(=O)OC (stereo not shown),-5.49
15,O=C(COC(=O)c1cn(-c2ccccc2)nc1-c1cccnc1)NC1CC1,-0.964
16,O=C(Nc1ccc(Cl)cc1Cl)C1CCC(=O)N1Cc1ccccc1Cl (stereo not shown),-2.67
17,Cc1ccccc1C(=O)NC1CCN(CC(=O)Nc2ccc3c(c2)OCCO3)CC1,2.93
18,O=[N+]([O-])/C=C/c1ccc2c(ccn2Cc2ccccc2)c1,15.8
19,NC(=O)c1cn(-c2ccccc2)nc1-c1cccnc1,-1.67
20,COc1cccc(NC(=O)C(c2ccccc2)N2CCNC(=O)C2)c1 (stereo not shown),-7.23
21,O=C(N/C(=C/c1ccco1)C(=O)N1CCCCCC1)c1ccccc1,13.2
22,N#Cc1ccccc1OCCCN1CCC(Cc2ccccc2)CC1.O=C(O)C(=O)O,-80
